Screen size: about 5,500 compounds; about 2,000 (36%) were called active. About 18% were inconclusive and are not listed. Cut-off read from the data, not from the text of the source: active = normalized growth mostly below about 0.91 (no sharp cut-off); inconclusive = no clear call, values can overlap the other calls; inactive = mostly above about 0.92. Some of the results follow.
Experiment: chemical genetic growth profiling, strain panel (AID 1159580);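 note: tested at 20 µM; growth read once vehicle control cultures reached saturation at 30 °C; 1 = growth at the plate median or of vehicle wells; lower values mean less growth of the strain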
Settings: S. cerevisiae deletion strains, growth OD

Measured: normalized growth

CCN(CC)C(=O)N[C@@H]1C=C2c3cccc4[nH]cc(c34)C[C@H]2N(C)C1
inactive: locus YAL040C, strain CLN3, active compounds read low 1.08 | locus YCL061C, strain MRC1 (second series), active compounds read low 1 | locus YDR363W, strain ESC2, active compounds read low 0.989 | locus YER002W, strain NOP16, active compounds read low 1 | locus YGR078C, strain PAC10, active compounds read low 0.985 | locus YJR075W, strain HOC1, active compounds read low 0.983 | locus YMR263W, strain SAP30, active compounds read low 0.991 | locus YNL153C, strain GIM3, active compounds read low 1.02 | locus YNL175C, strain NOP13, active compounds read low 1.01 | locus YNL197C, strain WHI3, active compounds read low 1 | locus YNL224C, strain SQS1, active compounds read low 0.997 | locus YNL322C, strain KRE1, active compounds read low 0.997 | locus YOR083W, strain WHI5 (second series), active compounds read low 0.992
